In paper PMC6792352, “Limited Chemical Structural Diversity Found to Modulate Thyroid Hormone Receptor in the Tox21 Chemical Library” (Environmental Health Perspectives, 2019):
Structures can show the parent of a compound that is named as a salt.

Tested on: thyroid hormone receptor (endogenous TRα and TRβ)
Set-up: species or system GH3-TRE-Luc (rat pituitary); GH3-TRE-Luc luciferase reporter, antagonist mode against 1 nM T3, loss of signal, qHTS
Details: read-out: Average AC50 (uM) GH3-TRE-Antag, antagonist mode, 1 nM T3, no GH3 cytotoxicity hit

Question: How did the AC50 turn out when `O=C(CCC1CCN(Cc2ccccc2)CC1)c1ccc2c(c1)NCCCC2` [Zanapezil fumerate] was run?
Answer: 12.4 µM

Question: Which AC50 does the source give for `CC(C)(C)c1cccc(C(C)(C)C)c1O` [2,6-Di-tert-butylphenol] here?
Answer: 25.4 µM

Question: How did the AC50 turn out when `Cc1occc1SSc1ccoc1C` [Bis(2-methyl-3-furyl)disulfide] was run?
Answer: 65.9 µM

Question: Which AC50 does the source give for `CC(C)(O)c1cnn2c(-c3ccc(F)c(-c4c(F)cccc4C#N)c3)cnc2n1` [PharmaGSID_47330] here?
Answer: 42.1 µM

Question: `O=C(OCc1ccccc1)c1ccc(O)cc1` [Benzylparaben] was tested. Which AC50 did it give?
Answer: > 50 µM

Question: With `Clc1cc(Cl)c2c(c1)N=C1CCCCCN1C2` [1,3-dichloro-6,7,8,9,10,12-hexahydroazepino[2,1-b]quinazoline hydrochloride (1:1)] as the compound, how does the AC50 read?
Answer: 40.1 µM

Question: For `C(CCOCC1CO1)COCC1CO1` (stereo not drawn) [1,4-Butanediol diglycidyl ether], which AC50 is on record?
Answer: 37.9 µM

Question: For `COc1c(C)c2c(c(O)c1C/C=C(\C)CCC(=O)O)C(=O)OC2` [Mycophenolic acid], which AC50 is on record?
Answer: 0.537 µM

Question: For `O=C(Nc1ccc(Cl)c(Cl)c1)C1CC1` [Cypromid], which AC50 is on record?
Answer: 45.8 µM

Question: For `CCC(C)COC(=O)CC(C)C` (stereo not drawn) [2-Methylbutyl isovalerate], which AC50 is on record?
Answer: 71.8 µM

Question: `CCO/N=C(\CC)C1=C(O)CC(c2c(C)cc(C)cc2C)CC1=O` (stereo not drawn) [Tralkoxydim] was tested. Which AC50 did it give?
Answer: > 90 µM

Question: `COC(=O)[C@@H]1[C@H]2C[C@H]3c4[nH]c5ccccc5c4CCN3C[C@@H]2CC[C@@H]1O` [Yohimbine] was tested. Which AC50 did it give?
Answer: 43.8 µM
